Laboratory results published in PubChem BioAssay AID1159580 (chemical genetic matrix, 2015).
Among all 5,500 compounds or so, about 2,000 (36%) were called active. Inconclusive results (about 18%) are left out. No stated cut-off is given here; in the data, active means normalized growth mostly below about 0.91 (no sharp cut-off); inconclusive means no clear call, values can overlap the other calls; inactive means mostly above about 0.92. This is one part of the list.

Experiment: chemical genetic growth profiling, strain panel (AID 1159580);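 further: tested at 20 µM; growth read once vehicle control cultures reached saturation at 30 °C; 1 = growth at the plate median or of vehicle wells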
Conditions: S. cerevisiae deletion strains, growth OD

Measured: normalized growth

C[C@@]1(C2CCCC2)Cc2cc(OCC(=O)O)c(Cl)c(Cl)c2C1=O
inactive: locus YAL040C, strain CLN3, stronger effect = lower value 1 | locus YCL061C, strain MRC1 (second series), stronger effect = lower value 1.01 | locus YDR363W, strain ESC2, stronger effect = lower value 1.01 | locus YER002W, strain NOP16, stronger effect = lower value 1 | locus YMR307W, strain GAS1, stronger effect = lower value 1.01 | locus YNL128W, strain TEP1, stronger effect = lower value 1 | locus YNL175C, strain NOP13, stronger effect = lower value 1 | locus YNL197C, strain WHI3, stronger effect = lower value 1 | locus YNL224C, strain SQS1, stronger effect = lower value 1 | locus YNL322C, strain KRE1, stronger effect = lower value 1 | locus YOR083W, strain WHI5 (second series), stronger effect = lower value 1.01 | locus YPL055C, strain LGE1, stronger effect = lower value 1.01 | locus YPL241C, strain CIN2, stronger effect = lower value 1.01
